This is part of a sample that, as a whole, favours compounds with a hit. Of some 83,000 tested, about 20% had one in any assay.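 Plates (96-well) were seeded with cells, treated with compound at one concentration, and incubated for 48 hours before percent growth was determined.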 Activity calls are given as the source filed them. How the source made its calls: active means growth percent below 10; inactive means the rest.

For one assay, the system named is UACC-62 melanoma. Kind of assay: NCI-60 one-dose screen, 48 h (100 = growth as untreated, 0 = no growth, -100 = all killed). The settings on record: 10 µM unless noted.
For the compound `COc1ccccc1-c1nc2ccc3[nH]ncc3c2c2c1CCCC2`, the growth is 71.3% (inactive).
In the case of `O=c1ccc2nc(-c3ccccc3)nn(-c3ccccn3)c-2c1`, the growth was 93.4% (inactive).
Still for that read-out and setting: with `Nc1ncc(-c2ccc3ncnc(N4CCc5cc(F)c(Cl)cc54)c3c2)cc1C=O` the figure was -17.2% (active).
The same measure, in the same setting: with `C#Cc1ccc(NC(=O)Cc2ccc(/C=C/C(=O)c3nccn3C)cc2)cc1` the figure was 72.9% (inactive).
In the case of `CCCCN(CCC#N)C(N)=O`, the growth is 95.4% (inactive).
Same read-out and setting: the value for `COc1ccc(-c2cn(Cc3ccc4c(Br)cc(Br)c(O)c4n3)nn2)cc1` was 95.6% (inactive).
On the same count and under the same terms, with `CCc1ccc(Cc2cnc(NC(=O)c3cc(C)oc3C)s2)cc1` the figure was 25.3% (inactive); with `COc1cc(/C=C/c2cc(/C=C/c3ccc(O)c(OC)c3)n(C(=O)Nc3ccc(C)cc3C)n2)ccc1O`, -48.5% (active).
Still for that read-out and setting: the value for `Clc1nc(N2CCC[N+]3(CC2)CC[N+]2(CCCNCC2)CC3)nc(N2CCC[N+]3(CC2)CC[N+]2(CCCNCC2)CC3)n1` (stereo not drawn) was 96.8% (inactive); that for `O=S(=O)(Nc1ccc(Br)cc1)c1ccc(-c2cnc(C3CC3)o2)cc1` was 23.6% (inactive); that for `O=C1N/C(=N/N=C(c2ccccc2)c2ccccc2)S/C1=C\c1ccc(Br)cc1` was 79.8% (inactive).
Regarding `COc1cc(OCc2cccc(-c3ccc4c(c3)OCCO4)c2C)cc(OC)c1C=O`, the growth is 38% (inactive).
The same measure, in the same setting: with `COC(=O)c1c(C)nc(C)c2c1C(=O)C(Br)=C(NCCCCO)C2=O` the figure was 44.2% (inactive); with `COc1ccc(CNc2c3ccccc3nc3ccccc23)cc1OC`, 26.8% (inactive); with `COc1cc(/C=C/C(=O)c2ccc(-n3cc(CN4CCN(c5cc6c(cc5F)c(=O)c(C(=O)O)cn6C5CC5)CC4)nn3)cc2)cc(OC)c1OC`, 72.8% (inactive).
Same read-out and setting: with `CCCCCC(C)(O)C(C(=O)O)c1ccccc1` (stereo not drawn) the figure was 103% (inactive).
Still for that read-out and setting: with `C[C@@H]1N=C(c2ccc(Cl)cc2Cl)Nc2nc3ccccn3c2C1=O` the figure was 40.5% (inactive); with `O=C(Nc1ccccc1)Nc1ccccc1CNc1nc(Nc2ccc(OCCN3CCCC3)cc2)ncc1Cl`, 86.1% (inactive); with `COc1ccc(S(=O)(=O)N(C)c2oc(-c3ccc(Cl)cc3)nc2C#N)cc1`, 59.1% (inactive).
Turning to `COc1cccc(C(=O)Nc2cccc(NC(=O)c3ccccn3)c2)c1`, the growth was 96.3% (inactive).
The same measure, in the same setting: the value for `CS(=O)(=O)c1ccc(/C(=N/NC(N)=S)c2ccc(F)cc2)cc1` was 101% (inactive); that for `CSc1nc(N)c2c(n1)NC(c1ccccc1)C1CCc3ccccc3C1=N2` (stereo not drawn) was 42.6% (inactive); that for `COc1cccc(CNc2nnc(C)c(C)n2)c1O` was 97.1% (inactive).
On the same count and under the same terms, the value for `COc1ccc(NC(=O)CSc2oc(-c3ccccc3)nc2S(=O)(=O)c2ccc(Cl)cc2)c(OC)c1` was 41.4% (inactive); that for `O=C(c1ccc(F)cc1)C1CCN(CCn2c(=O)[nH]c3ccccc3c2=O)CC1` was 102% (inactive).
Same read-out and setting: the value for `CC(=O)OCC(=O)O[C@@H]1C[C@]2(C(C)C)O[C@@]1(C)[C@@H]1CC[C@@H](C)[C@H]1[C@@H]2OC(=O)/C=C/c1ccccc1` was 81% (inactive); that for `O=C(Nc1ncc(Cc2ccccc2)s1)c1cc(-c2ccccc2)nc2ccccc12` was 89.8% (inactive); that for `O=c1cc(-c2nccc3c2[nH]c2ccccc23)c2cc(Cl)ccc2o1` was 45.5% (inactive).
In the case of `O=C(CN1C(=O)NC2NC(=O)NC21)N/N=C/c1cccc([N+](=O)[O-])c1` (stereo not drawn), the growth was 88.8% (inactive).
The same measure, in the same setting: the value for `CCCCCCCCCCCCCC[n+]1ccc2c(C)c3c(c(C)c2c1)c1cc(O)ccc1n3CC` was -68.5% (active); that for `C=C(C)[C@@H]1CCC[C@]2(C(=O)OC)CC[C@]3(C)[C@@H](CC[C@@H]4[C@@]5(C)CCCNC(C)(C)[C@@H]5CC[C@]43C)[C@@H]12` was 87.8% (inactive).
Same read-out and setting: with `COc1cc2c(cc1-c1c(C)noc1C)ncc1nc(C3CCOCC3)n(C3CCC(OC(F)F)CC3)c12` (stereo not drawn) the figure was 25.4% (inactive); with `O=C1CCC(C(=O)N/N=C/c2ccc([N+](=O)[O-])cc2)N1` (stereo not drawn), 100% (inactive).
For the compound `COc1cc(C(=O)/C=C/c2c(-c3cccs3)nc3sc(C)cn23)cc(OC)c1OC`, the growth was -38.7% (active).
As to `O=C(NS(=O)(=O)c1ccccc1)n1cc(-c2ccncc2)c(-c2cc(O)cc(Cl)c2)n1`, the growth was 39.3% (inactive).
In the case of `COC(CCP(=O)(c1ccccc1)c1ccccc1)(C(=O)c1ccccc1)c1ccccc1` (stereo not drawn), the growth was 53.8% (inactive).
Consider `Cn1nc(-c2ccc(Cl)cc2)nc2c(=O)n(C)c(=O)nc1-2`, for which the growth was -55.2% (active).
Still for that read-out and setting: the value for `CC1(C)CCC[C@]23C(=O)O[C@](O)(C(=O)C4=C[C@@](C)(/C=C/CCCc5ccc6ccc7cccc8ccc5c6c78)CC[C@@]42O)[C@@H]13` was -75.5% (active); that for `COc1ccc(C2=C/C(=C\c3ccccc3O)C(=O)N2Cc2ccccc2)cc1` was 63.9% (inactive).

In a further assay the test system is LOX IMVI melanoma. The description is as above. The settings on record: 10 µM unless noted.
With `COc1ccccc1-c1nc2ccc3[nH]ncc3c2c2c1CCCC2`, the growth is 80.5% (inactive).
Still for that read-out and setting: the value for `O=c1ccc2nc(-c3ccccc3)nn(-c3ccccn3)c-2c1` was 49.6% (inactive); that for `Nc1ncc(-c2ccc3ncnc(N4CCc5cc(F)c(Cl)cc54)c3c2)cc1C=O` was 19.2% (inactive); that for `C#Cc1ccc(NC(=O)Cc2ccc(/C=C/C(=O)c3nccn3C)cc2)cc1` was 24.1% (inactive).
The same measure, in the same setting: the value for `CCCCN(CCC#N)C(N)=O` was 105% (inactive); that for `COc1ccc(-c2cn(Cc3ccc4c(Br)cc(Br)c(O)c4n3)nn2)cc1` was 49.4% (inactive).
The same measure, in the same setting: the value for `CCc1ccc(Cc2cnc(NC(=O)c3cc(C)oc3C)s2)cc1` was 41.3% (inactive); that for `COc1cc(/C=C/c2cc(/C=C/c3ccc(O)c(OC)c3)n(C(=O)Nc3ccc(C)cc3C)n2)ccc1O` was -29.8% (active).
With `Clc1nc(N2CCC[N+]3(CC2)CC[N+]2(CCCNCC2)CC3)nc(N2CCC[N+]3(CC2)CC[N+]2(CCCNCC2)CC3)n1` (stereo not drawn), the growth is 98% (inactive).
The same measure, in the same setting: the value for `O=S(=O)(Nc1ccc(Br)cc1)c1ccc(-c2cnc(C3CC3)o2)cc1` was 45.9% (inactive); that for `O=C1N/C(=N/N=C(c2ccccc2)c2ccccc2)S/C1=C\c1ccc(Br)cc1` was 98.5% (inactive).
On the same count and under the same terms, the value for `COc1cc(OCc2cccc(-c3ccc4c(c3)OCCO4)c2C)cc(OC)c1C=O` was 58.7% (inactive).
Still for that read-out and setting: with `COC(=O)c1c(C)nc(C)c2c1C(=O)C(Br)=C(NCCCCO)C2=O` the figure was 50.2% (inactive); with `COc1ccc(CNc2c3ccccc3nc3ccccc23)cc1OC`, -3.83% (active).
Turning to `COc1cc(/C=C/C(=O)c2ccc(-n3cc(CN4CCN(c5cc6c(cc5F)c(=O)c(C(=O)O)cn6C5CC5)CC4)nn3)cc2)cc(OC)c1OC`, the growth was 55.7% (inactive).
Consider `CCCCCC(C)(O)C(C(=O)O)c1ccccc1` (stereo not drawn), for which the growth is 102% (inactive).
Turning to `C[C@@H]1N=C(c2ccc(Cl)cc2Cl)Nc2nc3ccccn3c2C1=O`, the growth is 51.3% (inactive).
On the same count and under the same terms, the value for `O=C(Nc1ccccc1)Nc1ccccc1CNc1nc(Nc2ccc(OCCN3CCCC3)cc2)ncc1Cl` was -68.3% (active); that for `COc1ccc(S(=O)(=O)N(C)c2oc(-c3ccc(Cl)cc3)nc2C#N)cc1` was 71.9% (inactive); that for `COc1cccc(C(=O)Nc2cccc(NC(=O)c3ccccn3)c2)c1` was 95.2% (inactive).
Consider `CS(=O)(=O)c1ccc(/C(=N/NC(N)=S)c2ccc(F)cc2)cc1`, for which the growth is 101% (inactive).
Take `CSc1nc(N)c2c(n1)NC(c1ccccc1)C1CCc3ccccc3C1=N2` (stereo not drawn): the growth was 43.3% (inactive).
Still for that read-out and setting: the value for `COc1cccc(CNc2nnc(C)c(C)n2)c1O` was 98.8% (inactive).
Take `COc1ccc(NC(=O)CSc2oc(-c3ccccc3)nc2S(=O)(=O)c2ccc(Cl)cc2)c(OC)c1`: the growth was 76.1% (inactive).
On the same count and under the same terms, the value for `O=C(c1ccc(F)cc1)C1CCN(CCn2c(=O)[nH]c3ccccc3c2=O)CC1` was 98.7% (inactive).
The same measure, in the same setting: the value for `CC(=O)OCC(=O)O[C@@H]1C[C@]2(C(C)C)O[C@@]1(C)[C@@H]1CC[C@@H](C)[C@H]1[C@@H]2OC(=O)/C=C/c1ccccc1` was 90.2% (inactive); that for `O=C(Nc1ncc(Cc2ccccc2)s1)c1cc(-c2ccccc2)nc2ccccc12` was 86.7% (inactive); that for `O=c1cc(-c2nccc3c2[nH]c2ccccc23)c2cc(Cl)ccc2o1` was 50.1% (inactive).
Still for that read-out and setting: with `O=C(CN1C(=O)NC2NC(=O)NC21)N/N=C/c1cccc([N+](=O)[O-])c1` (stereo not drawn) the figure was 98.1% (inactive).
As to `CCCCCCCCCCCCCC[n+]1ccc2c(C)c3c(c(C)c2c1)c1cc(O)ccc1n3CC`, the growth is -70% (active).
Still for that read-out and setting: with `C=C(C)[C@@H]1CCC[C@]2(C(=O)OC)CC[C@]3(C)[C@@H](CC[C@@H]4[C@@]5(C)CCCNC(C)(C)[C@@H]5CC[C@]43C)[C@@H]12` the figure was 97.8% (inactive); with `COc1cc2c(cc1-c1c(C)noc1C)ncc1nc(C3CCOCC3)n(C3CCC(OC(F)F)CC3)c12` (stereo not drawn), 24% (inactive); with `O=C1CCC(C(=O)N/N=C/c2ccc([N+](=O)[O-])cc2)N1` (stereo not drawn), 91.9% (inactive).
Same read-out and setting: the value for `COc1cc(C(=O)/C=C/c2c(-c3cccs3)nc3sc(C)cn23)cc(OC)c1OC` was 9.35% (active).
On the same count and under the same terms, the value for `O=C(NS(=O)(=O)c1ccccc1)n1cc(-c2ccncc2)c(-c2cc(O)cc(Cl)c2)n1` was 92.8% (inactive); that for `COC(CCP(=O)(c1ccccc1)c1ccccc1)(C(=O)c1ccccc1)c1ccccc1` (stereo not drawn) was 64.6% (inactive).
Take `Cn1nc(-c2ccc(Cl)cc2)nc2c(=O)n(C)c(=O)nc1-2`: the growth is -58.6% (active).
For the compound `CC1(C)CCC[C@]23C(=O)O[C@](O)(C(=O)C4=C[C@@](C)(/C=C/CCCc5ccc6ccc7cccc8ccc5c6c78)CC[C@@]42O)[C@@H]13`, the growth is -85.5% (active).
The same measure, in the same setting: the value for `COc1ccc(C2=C/C(=C\c3ccccc3O)C(=O)N2Cc2ccccc2)cc1` was 81% (inactive).

Values taken from PubChem BioAssay (NCI).
